# NSD2 inh – NSD2 (human) methyltransferase inhibition; NSD2 peptide methylation, AlphaScreen, 120 min; inhibition, % at 12.5 µM; 0.54% of 310,000 active; in the data active = inhibition above about 50%
# ARNT TACC3 PPI – disruptors of human ARNT/TACC3 interaction; inhibition, % at 9.99 µM; 0.66% of 390,000 active; AID 623870; Q9Y6A5; AlphaScreen His-ARNT PAS-B/GST-TACC3 binding, luminescence; TACC3 fragment carries E629A point mutation;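 active = mean inhibition of replicates at least 50% and at least half of replicates each reaching 50%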;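 note: 0% = complete ARNT plus TACC3 wells and 100% = ARNT alone without TACC3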
# CASP6 VEID inh – caspase-6 (human) enzyme inhibition. P55212. purified caspase-6, Z-VEID-R110 cleavage fluorescence. inhibition, % at 12.5 µM. 0.53% of 350,000 active. AID 686996;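 active = mean inhibition across replicates at least about 35%, with every replicate also reaching that limit, limit read from the data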;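 note: 0% = median of neutral control wells and 100% = no fluorescence left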
# Target sequence (P55212 24-179 limits assumed): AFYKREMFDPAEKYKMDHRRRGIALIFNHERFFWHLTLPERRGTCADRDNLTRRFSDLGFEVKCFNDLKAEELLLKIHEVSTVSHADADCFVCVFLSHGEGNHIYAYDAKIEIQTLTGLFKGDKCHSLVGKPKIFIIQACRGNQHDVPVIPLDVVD
# Target sequence (P55212 194-293 limits assumed): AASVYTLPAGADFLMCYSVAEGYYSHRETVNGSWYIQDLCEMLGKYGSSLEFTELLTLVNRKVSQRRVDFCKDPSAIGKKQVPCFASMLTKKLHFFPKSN
# PfHsp90 set2 – growth inhibition of yeast expressing Plasmodium Hsp90; S. cerevisiae expressing PfHsp90, BacTiter-Glo ATP, 48 h; yeast lacking PDR1 and PDR3 efflux regulators; inhibition, % at 9.4 µM; 0.32% of 310,000 active; AID 504621;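 active = every replicate shows inhibition above about 80%, whatever the replicate mean, limit read from the data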;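 note: 0% = DMSO neutral controls and 100% = 20 µM radicicol positive controls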
# SIRT5 inh – inhibitors of human sirtuin-5 desuccinylase | Q9NXA8 | Purified SirT5, succinyl-peptide AMC, trypsin-coupled fluorescence | inhibition, % at 15 µM | 1.1% of 330,000 active; in the data active = inhibition above about 15%
# Target sequence (Q9NXA8 whole entry, looked up): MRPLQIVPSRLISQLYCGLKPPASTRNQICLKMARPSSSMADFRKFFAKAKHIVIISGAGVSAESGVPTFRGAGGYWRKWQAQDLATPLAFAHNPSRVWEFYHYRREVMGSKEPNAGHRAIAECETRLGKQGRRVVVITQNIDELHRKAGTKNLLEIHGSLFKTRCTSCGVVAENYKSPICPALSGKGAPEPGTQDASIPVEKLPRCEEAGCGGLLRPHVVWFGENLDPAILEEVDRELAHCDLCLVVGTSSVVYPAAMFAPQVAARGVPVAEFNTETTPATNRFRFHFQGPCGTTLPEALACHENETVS
# Starred values were filed as active, the others as inactive; · = not tested or not shown. Hits are enriched below; roughly 2.1% of the tested compounds scored in any of these assays.
SMILES,NSD2 inh,ARNT TACC3 PPI,CASP6 VEID inh,PfHsp90 set2,SIRT5 inh
COc1ccc(CCNC(=O)c2cc3cccc(OC)c3oc2=O)cc1OC,0,-3,44*,-9,-1
O=S(=O)(N[C@@H]1CCCN(Cc2ccc(OCCO)cc2)C1)c1ccccc1,·,-5,0,·,·
COc1cc(-n2nc(C)c3c2OC(N)=C(C#N)C3c2ccccc2)c(Cl)c(Br)c1O (centres undefined),28,33*,·,-9,·
Cc1noc(C)c1NC(=O)N(C)C[C@@H]1OCCCC[C@H](C)Oc2ccc(NC(=O)Cc3ccccc3)cc2C(=O)N([C@@H](C)CO)C[C@@H]1C,·,-1,-4,·,8
COCc1cn(CC[C@@H]2CC[C@@H](NC(=O)Nc3ccc(Cl)cc3)[C@H](CO)O2)nn1,·,-12,-1,·,1
S=C(N/N=C/c1ccc(Cl)cc1)N1CCOCC1,1,61*,·,-3,·
CCC(=O)c1ccccc1OCCN1C(=O)NC(C)(C)C1=O,2,-5,2,7,-1
C[C@@H]1CN([C@@H](C)CO)C(=O)c2c(c3ccccc3n2C)-c2ccccc2CO[C@@H]1CN(C)Cc1cccc2c1OCCCO2,·,·,1,·,25*
COc1ccccc1C#Cc1ccc2c(c1)[C@@H]1[C@@H](CCN1C(=O)c1cccc(F)c1)[C@H](CO)N2,·,·,-1,·,18*
COCC(=O)N(C)C[C@H]1Oc2ncc(-c3ccc(C)cc3)cc2C(=O)N([C@H](C)CO)C[C@H]1C,·,-10,-1,·,-1
COc1ccc(C=C2NC(=O)NC2=O)cc1O,-1,·,4,·,·
C[C@H](CO)N1C[C@H](C)[C@@H](CN(C)C(=O)C2CC2)Oc2cc(C#C[C@@H](C)O)ccc2S1(=O)=O,·,-6,0,·,0
Cc1ccc(S(=O)(=O)Nc2ccc3c(c2)C(=O)N([C@H](C)CO)C[C@H](C)[C@@H](CN(C)C(=O)Nc2ccc(C(F)(F)F)cc2)OCCCC[C@H](C)O3)cc1,·,15,4,·,16*
O=C(O)c1cc(O)c2c(c1)C(=O)c1cccc(O)c1C2=O,·,-2,40*,-7,18*
O=C(NCC1CCCCC1)c1ccc([N+](=O)[O-])cc1,-1,-3,-6,6,·
COc1ccc2c(c1)CC/C(=C/c1ccncc1)C2=O,18,·,·,·,·
C[C@@H]1CCCCO[C@@H](CN(C)C(=O)Nc2ccccc2)[C@@H](C)CN([C@H](C)CO)C(=O)c2cc(NC(=O)Nc3ccc4c(c3)OCO4)ccc2O1,·,3,2,·,5
C[C@H]1CN([C@@H](C)CO)C(=O)c2ccccc2-c2ccccc2CO[C@H]1CN(C)Cc1cccc2c1OCCCO2,·,-8,-2,·,-1
CC1C/C=C/C=C/C=C/C=C/C(O[C@@H]2O[C@H](C)[C@@H](O)[C@H](N)[C@@H]2O)CC2OC(O)(CC(O)CC3OC3/C=C/C(=O)O1)CC(O)C2C(=O)O (some centres undefined),·,·,45*,·,0
CCNc1nc(C(=O)O)nc(N2CCOCC2)n1,·,79*,12,10,6
COc1ccc(S(=O)(=O)N2CCCCN3[C@H](CO)[C@H](c4ccc(C#CC5CC5)cc4)[C@H]3C2)cc1,·,22,·,·,·
CCNC(=S)NNC(=O)c1cccn(Cc2ccc(Cl)cc2)c1=O,4,44*,·,·,·
O=S1(=O)CC(N2CCC(c3ccccc3)CC2)CN1Cc1ccccc1 (centres undefined),·,·,-4,·,37*
O=C(N=Nc1c(O)[nH]c2ccc([N+](=O)[O-])cc12)c1ccccc1Cl,·,-5,1,-42,-2
CC(C)NC(=O)Nc1ccc2c(c1)C(=O)N([C@H](C)CO)C[C@H](C)[C@@H](CN(C)S(=O)(=O)c1ccccc1)OCCCC[C@H](C)O2,·,2,40*,·,1
SMILES,NSD2 inh,ARNT TACC3 PPI,CASP6 VEID inh,PfHsp90 set2,SIRT5 inh
COCC(=O)N1CC2(C1)CN(Cc1cc(F)ccc1F)[C@@H](CO)c1c2c2ccc(OC)cc2n1C,·,·,1,·,-3
COc1ccc(C(=O)/C=C/c2cccc(OCc3ccccc3)c2)cc1CSCC(=O)O,43,0,44*,-7,4
COc1ccc(NC(=O)/C(Cl)=C(/Cl)S(=O)Cc2ccc(Cl)cc2)cn1 (centres undefined),·,-6,0,106*,-4
O=C(C[C@@H]1CC[C@H]2[C@@H](COC[C@H](O)CN2S(=O)(=O)c2ccccc2)O1)NCC1CCCCC1,·,4,-1,·,-17
CN(C(=O)CSc1nc2ccccc2o1)C1CCS(=O)(=O)C1 (centres undefined),0,7,6,-2,16*
COc1ccc(S(=O)(=O)N(C)C[C@H]2Oc3c(NC(=O)Nc4ccc(C(F)(F)F)cc4)cccc3C(=O)N([C@@H](C)CO)C[C@@H]2C)cc1,·,·,-2,·,-6
OC[C@@H]1[C@H](c2ccc(Br)cc2)[C@@H]2CN(Cc3cncnc3)CCCCN12,·,3,-2,·,3
O=C(N/N=C/c1ccco1)c1cnccn1,-6,14,4,21,4
COc1ccc(-n2nc(C(=O)O)cc2-c2ccccc2)cc1,0,0,-1,-12,18*
COc1ccc(S(=O)(=O)Nc2ccc3c(c2)C(=O)N([C@H](C)CO)C[C@@H](C)[C@H](CN(C)S(=O)(=O)c2ccccc2)OCCCC[C@@H](C)O3)cc1,·,·,1,·,19*
Cc1[nH]c2ccc(C(=O)N3CCN(c4cccc(Cl)c4)CC3)cc2c1C,4,2,0,93*,-1
COc1ccc(S(=O)(=O)Nc2ccc3c(c2)C(=O)N([C@@H](C)CO)C[C@@H](C)[C@H](CN(C)Cc2ccc(-c4ccccc4)cc2)O3)cc1,·,-1,1,·,21*
C[C@H]1CN([C@@H](C)CO)C(=O)c2cc(-c3ccccc3)cnc2O[C@@H]1CN(C)C(=O)Nc1ccc2c(c1)OCO2,·,4,-1,·,9.5*
O=C(Nc1ccccc1)OCCCc1ccccc1,-22,-4,1,-54,0
C[C@H](CO)N1C[C@H](C)[C@H](CN(C)C(=O)Nc2ccc3c(c2)OCO3)Oc2c(NC(=O)C3CCOCC3)cccc2C1=O,·,2,0,·,2
Cc1c(NC(=S)N/N=C/C=C/c2ccc([N+](=O)[O-])cc2)c(=O)n(-c2ccccc2)n1C,0,-19,5,-17,0
COc1ccccc1-n1c(SCC(=O)O)nc2c(sc(=S)n2-c2ccc(Cl)c(C)c2)c1=O,2,-8,3,14,4
O=C(Nc1nccs1)c1nc[nH]c1C(=O)NCc1ccccc1,·,29,-4,6,·
COc1ccc(NC(=O)Nc2ccc3c(c2)C(=O)N([C@@H](C)CO)C[C@@H](C)[C@@H](CN(C)Cc2ccc(C(F)(F)F)cc2)OCCCC[C@@H](C)O3)cc1,·,-2,1,·,17*
COCCCNC(=O)c1ccc(CN2CCc3ccccc3C2)cc1,3,-3,-4,-19,23*
CSc1nc2ccc(Br)cc2[nH]1,-2,-3,·,19,15*
COc1ccc(/C=N/NC(=O)c2cc[n+]([O-])cc2)cc1O,1,72*,-2,-71,8

# Bioassay records from PubChem BioAssay.
